# From publication PMC5540273 (PLoS ONE, 2017)
# Read-outs that look alike come from different tables or passages of the source.
# How the values were obtained:
# GRK7 = conditions: concentration: 1 μM, replicates: in singlicate; n = 1
# GSK3A = conditions: concentration: 1 μM, replicates: in singlicate; n = 1
# GSK3B = conditions: n = 1
# HASPIN = test system: T1, HASPIN; conditions: concentration: 1 μM, replicates: in singlicate; n = 1
# T1 construct: gene GSG2
# HCK = conditions: concentration: 1 μM, replicates: in singlicate; n = 1
# HIPK1 = conditions: concentration: 1 μM, replicates: in singlicate; n = 1
# HIPK2 = conditions: concentration: 1 μM, replicates: in singlicate; n = 1
# HIPK3 = conditions: concentration: 1 μM, replicates: in singlicate; n = 1
# HIPK4 = conditions: concentration: 1 μM, replicates: in singlicate; n = 1
# HPK1 = conditions: concentration: 1 μM, replicates: in singlicate; n = 1
# HUNK = conditions: concentration: 1 μM, replicates: in singlicate; n = 1
# ICK = conditions: concentration: 1 μM, replicates: in singlicate; n = 1
# IGF1R = conditions: concentration: 1 μM, replicates: in singlicate; n = 1
# IKK-alpha = test system: T2, IKK-alpha; conditions: concentration: 1 μM, replicates: in singlicate; n = 1
# T2 construct: gene CHUK
# IKK-beta = test system: T3, IKK-beta; conditions: concentration: 1 μM, replicates: in singlicate; n = 1
# T3 construct: gene IKBKB
# IKK-epsilon = test system: T4, IKK-epsilon; conditions: concentration: 1 μM, replicates: in singlicate; n = 1
# T4 construct: gene IKBKE
# INSRR = conditions: concentration: 1 μM, replicates: in singlicate; n = 1
# INSR = conditions: concentration: 1 μM, replicates: in singlicate; n = 1
# IRAK1 = conditions: concentration: 1 μM, replicates: in singlicate; n = 1
# IRAK3 = conditions: concentration: 1 μM, replicates: in singlicate; n = 1
# [1] = concentration: 1 μM, replicates: in singlicate
# 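Also: KINOMEscan kinase panel screen.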
compound,measurement,setting,value
CCn1c(-c2cccnc2O)nc2cnccc21 [SB-736715],%Inh,GRK7,0%
same,%Inh,GSK3A,0%
same,%Inh,GSK3B; [1],0%
same,%Inh,HASPIN,0%
same,%Inh,HCK,0%
same,%Inh,HIPK1,11%
same,%Inh,HIPK2,0%
same,%Inh,HIPK3,0%
same,%Inh,HIPK4,0%
same,%Inh,HPK1,4%
same,%Inh,HUNK,0%
same,%Inh,ICK,0%
same,%Inh,IGF1R,0%
same,%Inh,IKK-alpha,0%
same,%Inh,IKK-beta,0%
same,%Inh,IKK-epsilon,0%
same,%Inh,INSRR,0%
same,%Inh,INSR,0%
same,%Inh,IRAK1,0%
same,%Inh,IRAK3,0%
Fc1cccc(COc2nnc(-c3ccc4c(c3)CCO4)o2)c1,%Inh,GRK7,8%
same,%Inh,GSK3A,0%
same,%Inh,GSK3B; [1],9%
same,%Inh,HASPIN,44%
same,%Inh,HCK,0%
same,%Inh,HIPK1,25%
same,%Inh,HIPK2,23%
same,%Inh,HIPK3,0%
same,%Inh,HIPK4,3%
same,%Inh,HPK1,0%
same,%Inh,HUNK,7%
same,%Inh,ICK,0%
same,%Inh,IGF1R,2%
same,%Inh,IKK-alpha,21%
same,%Inh,IKK-beta,7%
same,%Inh,IKK-epsilon,0%
same,%Inh,INSRR,0%
same,%Inh,INSR,0%
same,%Inh,IRAK1,44%
same,%Inh,IRAK3,0%
O=C(Nc1n[nH]c2nc(-c3nccs3)c(Br)cc12)C1CCCC1 [SB-742609],%Inh,GRK7,0%
same,%Inh,GSK3A,96.8%
same,%Inh,GSK3B; 1 µM,59%
same,%Inh,HASPIN,0%
same,%Inh,HCK,0%
same,%Inh,HIPK1,0%
same,%Inh,HIPK2,0%
same,%Inh,HIPK3,20%
same,%Inh,HIPK4,8%
same,%Inh,HPK1,33%
same,%Inh,HUNK,0%
same,%Inh,ICK,85%
same,%Inh,IGF1R,21%
same,%Inh,IKK-alpha,28%
same,%Inh,IKK-beta,27%
same,%Inh,IKK-epsilon,0%
same,%Inh,INSRR,32%
same,%Inh,INSR,9%
same,%Inh,IRAK1,38%
same,%Inh,IRAK3,0%
Cc1cccc(-c2nc(Nc3cccc(C(N)=O)c3)c3ccccc3n2)n1 [GW876019],%Inh,GRK7,9%
same,%Inh,GSK3A,16%
same,%Inh,GSK3B; [1],12%
same,%Inh,HASPIN,14%
same,%Inh,HCK,24%
same,%Inh,HIPK1,44%
same,%Inh,HIPK2,43%
same,%Inh,HIPK3,2%
same,%Inh,HIPK4,0%
same,%Inh,HPK1,36%
same,%Inh,HUNK,44%
same,%Inh,ICK,0%
same,%Inh,IGF1R,4%
same,%Inh,IKK-alpha,0%
same,%Inh,IKK-beta,0%
same,%Inh,IKK-epsilon,0%
same,%Inh,INSRR,0%
same,%Inh,INSR,0%
same,%Inh,IRAK1,14%
same,%Inh,IRAK3,10%
Cn1ccc2ncnc(Oc3cccc(C(=O)Nc4ccccc4)c3)c21,%Inh,GRK7,21%
same,%Inh,GSK3A,24%
same,%Inh,GSK3B; [1],2%
same,%Inh,HASPIN,37%
same,%Inh,HCK,8%
same,%Inh,HIPK1,0%
same,%Inh,HIPK2,30%
same,%Inh,HIPK3,5%
same,%Inh,HIPK4,0%
same,%Inh,HPK1,2%
same,%Inh,HUNK,0%
same,%Inh,ICK,8%
same,%Inh,IGF1R,2%
same,%Inh,IKK-alpha,22%
same,%Inh,IKK-beta,15%
same,%Inh,IKK-epsilon,7%
same,%Inh,INSRR,0%
same,%Inh,INSR,16%
same,%Inh,IRAK1,0%
same,%Inh,IRAK3,0%
Cn1ccc2ncnc(Oc3ccc(Nc4nc5ccccc5[nH]4)cc3)c21,%Inh,GRK7,0%
same,%Inh,GSK3A,12%
same,%Inh,GSK3B; [1],0%
same,%Inh,HASPIN,50%
same,%Inh,HCK,8%
same,%Inh,HIPK1,17%
same,%Inh,HIPK2,0%
same,%Inh,HIPK3,0%
same,%Inh,HIPK4,9%
same,%Inh,HPK1,0%
same,%Inh,HUNK,0%
same,%Inh,ICK,0%
same,%Inh,IGF1R,0%
same,%Inh,IKK-alpha,0%
same,%Inh,IKK-beta,0%
same,%Inh,IKK-epsilon,0%
same,%Inh,INSRR,17%
same,%Inh,INSR,0%
same,%Inh,IRAK1,0%
same,%Inh,IRAK3,0%
CC(C)(C)c1ccc(C(=O)Nc2cn3cc(-c4cccnc4)ccc3n2)cc1,%Inh,GRK7,24%
same,%Inh,GSK3A,16%
same,%Inh,GSK3B; [1],5%
same,%Inh,HASPIN,0%
same,%Inh,HCK,44%
same,%Inh,HIPK1,52%
same,%Inh,HIPK2,27%
same,%Inh,HIPK3,25%
same,%Inh,HIPK4,15%
same,%Inh,HPK1,11%
same,%Inh,HUNK,0%
same,%Inh,ICK,0%
same,%Inh,IGF1R,0%
same,%Inh,IKK-alpha,21%
same,%Inh,IKK-beta,27%
same,%Inh,IKK-epsilon,11%
same,%Inh,INSRR,7%
same,%Inh,INSR,0%
same,%Inh,IRAK1,41%
same,%Inh,IRAK3,30%
Cc1c(O)cccc1Nc1ccnc2ccc(C(F)(F)F)cc12.Cl [GW466413],%Inh,GRK7,0%
same,%Inh,GSK3A,9%
same,%Inh,GSK3B; [1],0%
same,%Inh,HASPIN,34%
same,%Inh,HCK,43%
same,%Inh,HIPK1,0%
same,%Inh,HIPK2,0%
same,%Inh,HIPK3,0%
same,%Inh,HIPK4,0%
same,%Inh,HPK1,3%
same,%Inh,HUNK,93.4%
same,%Inh,ICK,0%
same,%Inh,IGF1R,0%
same,%Inh,IKK-alpha,8%
same,%Inh,IKK-beta,0%
same,%Inh,IKK-epsilon,0%
same,%Inh,INSRR,0%
same,%Inh,INSR,0%
same,%Inh,IRAK1,0%
same,%Inh,IRAK3,0%
COc1cc(Nc2nccc(N3CCC(NC(=O)Nc4cc(C)ccc4C)C3)n2)cc(OC)c1OC (centres unmarked) [GSK1379762],%Inh,GRK7,0%
same,%Inh,GSK3A,0%
same,%Inh,GSK3B; [1],11%
same,%Inh,HASPIN,0%
same,%Inh,HCK,0%
same,%Inh,HIPK1,0%
same,%Inh,HIPK2,0%
same,%Inh,HIPK3,13%
same,%Inh,HIPK4,0%
same,%Inh,HPK1,66%
same,%Inh,HUNK,0%
same,%Inh,ICK,22%
same,%Inh,IGF1R,15%
same,%Inh,IKK-alpha,21%
same,%Inh,IKK-beta,17%
same,%Inh,IKK-epsilon,23%
same,%Inh,INSRR,9%
same,%Inh,INSR,0%
same,%Inh,IRAK1,58%
same,%Inh,IRAK3,73%
O=C(Nc1n[nH]c2nc(-c3nccs3)c(Br)cc12)C1CC1 [SB-742251],%Inh,GRK7,0%
same,%Inh,GSK3A,89%
same,%Inh,GSK3B; 1 µM,39%
same,%Inh,HASPIN,11%
same,%Inh,HCK,0%
same,%Inh,HIPK1,0%
same,%Inh,HIPK2,0%
same,%Inh,HIPK3,0%
same,%Inh,HIPK4,0%
same,%Inh,HPK1,48%
same,%Inh,HUNK,0%
same,%Inh,ICK,61%
same,%Inh,IGF1R,0%
same,%Inh,IKK-alpha,54%
same,%Inh,IKK-beta,49%
same,%Inh,IKK-epsilon,1%
same,%Inh,INSRR,0%
same,%Inh,INSR,2%
same,%Inh,IRAK1,64%
same,%Inh,IRAK3,4%
